HEK293 tox: HEK 293 cell cytotoxicity | HEK 293 viability, ATP luminescence (CellTiter-Glo), 48-72 h | Potency, µM (highest dose often 115 µM), inactives show top-dose activity change, negative = cytotoxicity, hits mostly inhibitors | 6.6% of 94,000 active | AID 1345083; further: nearly all actives have a fitted effect of over 60% in size
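qHTS cytotoxicity; HEK 293, 250 cells/well; compound pinned; 48 or 72 hr, 37 degree Celsius, 5% CO2, 95% humidity; CellTiter-Glo, 10 min RT; luminescence (ATP).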
NIH3T3 tox: NIH 3T3 cell cytotoxicity | NIH 3T3 viability, CellTiter-Glo ATP luminescence, 48-72 h | Potency, µM (highest dose often 96.7 µM), inactives show at the top dose activity change, negative = cytotoxicity, usual class: inhibitors | 4.3% of 94,000 active; further: nearly all actives have a fitted effect of over 55% in size
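Mouse fibroblast NIH 3T3 cells, 400 per well, received compound via pintool and were incubated for 48 or 72 hr prior to CellTiter-Glo ATP luminescence measurement.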
hNpr1 antagonist: human Npr1 receptor antagonism; HEK293 hNpr1 GloSensor cGMP, ANP-stimulated luminescence; P16066; 1.6% of 76,000 active; Potency, µM (series often up to 46.3 µM), inactives show at the top dose activity change, negative = inhibition, hits mostly inhibitors; AID 1347048; calls by dose curve; further: nearly all actives have a fitted effect of over 60% in size
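Compound pre-incubated 30 min at room temperature on GloSensor-loaded HEK293 cells stably carrying hNpr1 and the pGS-40F cGMP biosensor. Stimulation uses hNppA at 0.1 nM final; luminescence is taken at baseline and 20 min post-agonist.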
Luciferase inh: blocks purified firefly luciferase enzyme activity. P08659. purified P. pyralis luciferase, luminescence, biochemical. Potency, µM (highest dose often 115 µM), usual class: inhibitors. 2.5% of 76,000 active; further: nearly all actives have a fitted effect of over 65% in size
Target sequence (P08659 whole entry, looked up): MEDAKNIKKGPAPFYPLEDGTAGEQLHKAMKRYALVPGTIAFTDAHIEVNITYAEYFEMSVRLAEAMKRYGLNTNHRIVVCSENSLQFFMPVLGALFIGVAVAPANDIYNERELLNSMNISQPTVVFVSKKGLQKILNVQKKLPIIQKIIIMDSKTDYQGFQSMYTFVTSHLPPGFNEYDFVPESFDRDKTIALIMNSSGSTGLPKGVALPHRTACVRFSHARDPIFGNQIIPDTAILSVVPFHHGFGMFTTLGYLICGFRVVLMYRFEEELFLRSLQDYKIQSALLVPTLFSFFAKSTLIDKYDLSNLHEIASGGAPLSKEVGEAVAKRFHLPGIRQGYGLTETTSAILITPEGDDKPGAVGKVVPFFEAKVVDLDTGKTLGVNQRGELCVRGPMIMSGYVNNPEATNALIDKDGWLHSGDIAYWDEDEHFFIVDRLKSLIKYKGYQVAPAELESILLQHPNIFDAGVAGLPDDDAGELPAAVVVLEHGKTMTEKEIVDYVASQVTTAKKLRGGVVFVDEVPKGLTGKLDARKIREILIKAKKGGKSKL
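Luminescence read by CCD imager after adding enzyme (10nM final) to wells holding compound, titrated in qHTS. Substrates 10uM each D-luciferin and ATP; buffer 50mM Tris acetate pH 7.5, 10mM Mg acetate, Tween-20, BSA.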
* = called active by the depositor; i = inactive; ? = inconclusive; · = no result shown; [ ] = dose if it differs, or a comment. Hits are enriched below; roughly 11% of the tested compounds scored in any of these assays. Unless noted, the call rests on the fitted dose curve; in most records, active means well fitted curve in the direction sought with a large enough effect; inconclusive means small, poorly fitted or top-dose-only effect, or another doubt; inactive means no such curve, though single readings can be large; an effect the other way counts as inactive or inconclusive. On the % scale 0 is the no-effect control and ±100 the full control effect; potency means the concentration at half of the fitted maximal effect.

SMILES	HEK293 tox	NIH3T3 tox	hNpr1 antagonist	Luciferase inh
O=C1c2c(nc(COc3cc(F)cc(F)c3)n2Cc2ccccc2)NCCN1Cc1ccccc1F	?	25.1µM*	-19.2%	i
Cc1noc2c(-c3cccc(CO)c3)cc(-c3cccs3)nc12	100µM*	44.7µM*	2.0%[70.6 µM]	i
CCC1Oc2ccc(NC(=O)c3ccccc3F)cc2CN(Cc2ccc3c(c2)OCO3)C1=O (stereo not drawn)	?	?	-4.8%	i
O=C(NCc1ccc(Cl)cc1)c1noc(-c2ccc(F)cc2)n1	?	-17.9%	0.6%	i
CCOc1cc(C(=O)NC2CCN(c3cc(-c4ccccc4)[nH]n3)C2)cc(OCC)c1OCC (stereo not drawn)	?	?	2.8%	i
O=C(NCCc1ccncc1)c1cccc2c1CCN2C(=O)Nc1ccc(F)cc1	?	?	3.55µM*	0.251µM*
O=C(Nc1ccccc1)N[C@H]1CO[C@H]2[C@@H]1OC[C@@H]2Nc1nccc(-c2cccs2)n1	63.1µM*	?	-15.4%[70.6 µM]	?
Cc1nn(-c2ccccc2)c2c1C(C)N(CC1CN(Cc3cccc(C(F)(F)F)c3)C1)C2=O (stereo not drawn)	28.2µM*	?	·	·
Cc1cccc(CN2CCCCCNC(=O)CC2c2ccccc2)c1 (stereo not drawn)	?	39.8µM*	-17.3%	i
Cc1ccc(Nc2ccnc(N3CC4CCC(C3)N4CC(F)(F)F)n2)cc1	39.8µM*	28.2µM*	·	·
Cc1ncsc1C1N(C2CCN(Cc3cn(C)c4ccccc34)CC2)C(=O)C12CCCC2 (stereo not drawn)	79.4µM*	-22.4%	1.2%	i
COc1ccccc1C(=O)N1CCCC1C(=O)N1CCCC1c1nc2ccncc2[nH]1 (stereo not drawn)	-1.8%	-9.3%	·	·
O=C(NCc1cccc(C(F)(F)F)c1)c1ccc2nnc(Cc3ccc(Cl)cc3)n2c1	31.6µM*	22.4µM*	·	·
COc1ccc(-c2ccc(C(=O)N3CCC(C#N)CC3)cc2)nn1	?	-25.0%[138 µM]	·	·
CC(=O)N1CCN(c2ccnc(-c3nnc(C)n3-c3ccccc3)c2)CC1	1.8%[172 µM]	89.1µM*	-0.5%[70.6 µM]	i
CCCn1cc2c3c(cccc31)CN(C(=O)Cc1ccc(OC)cc1)CC2	?	?	-9.7%	i
O=C(NC[C@H]1Cn2c(-c3ccc(F)cc3)cnc2CO1)c1ccc(Cl)cc1	89.1µM*	?	17.8µM*	?
O=C(Nc1cc(F)cc(F)c1)C1CCN(C(=O)c2ncn3c2COC(c2ccc(F)cc2)C3)CC1 (stereo not drawn)	?	?	?	35.5µM*
C=CCn1cc2c3c(cccc31)[C@H](CC(C)C)N[C@H](C(=O)NCCCN1CCCC1=O)C2	39.8µM*	?	0.9%	i
Cn1ncc2c(C(=O)N3CCN(Cc4ccccc4)CC3)cc(-c3ccccc3F)nc21	39.8µM*	?	·	·
COc1cccc(C(=O)NC2CCCN(c3ccc4nnc(-c5ccccc5)n4n3)C2)c1 (stereo not drawn)	i	2.8%	·	·
Cn1cc(-c2cnc3[nH]cc(CC(=O)NCc4ccc5c(c4)OCO5)c3c2)cn1	?	?	0.4%[70.6 µM]	i
Cc1ccc(C)c(C(=O)N2CCN(C(=O)c3nnn4c3COC(c3ccc(Cl)cc3)C4)CC2)c1 (stereo not drawn)	44.7µM*	?	?	i
O=C(c1ccccc1)N1CCC(C(=O)N2CCCC(c3nc4ccncc4[nH]3)C2)CC1 (stereo not drawn)	i	-11.0%	·	·
Cc1nn(-c2ccccc2)c(C)c1[C@@H]1C=C[C@@H](NCc2ccc(F)cc2)C1	63.1µM*	?	-22.7%[70.6 µM]	?
SMILES	HEK293 tox	NIH3T3 tox	hNpr1 antagonist	Luciferase inh
Cn1cc(-c2cnc(Nc3cnccn3)c3c2CCO3)cn1	1.5%[172 µM]	?	-0.7%[70.6 µM]	?
O=C(Cc1cccc(Cl)c1)NCCNC(=O)c1ccc(-c2cccc(C(F)(F)F)c2)cc1	?	-29.2%	·	·
OC(c1nc(Nc2cccc(F)c2)n[nH]1)C1CC1 (stereo not drawn)	0.2%[230 µM]	112µM*	3.4%[70.6 µM]	?
O=C(NCc1cccs1)[C@@H]1C[C@@H](O)[C@H](O)[C@@H]2NC(=S)N(c3ccc(OC(F)(F)F)cc3)[C@@H]21	?	?	-5.3%	44.7µM*
Cc1ccsc1C(=O)N1CC[C@@H]2COCCN(Cc3ccncc3)[C@@H]2C1	?	-20.8%	·	·
CCC(=O)N(C1CCOCC1)C1CCN(S(=O)(=O)c2ccc(OC)cc2)CC1	-0.8%	-7.5%	5.1%	i
COc1ccccc1-c1cccc(C(=O)N2CCN([S+](=O)([O-])c3cccs3)CC2)c1	20µM*	?	·	·
O=C(NCc1cccc(F)c1)C1CCCCN1Cc1ccc(-c2ccsc2)cc1 (stereo not drawn)	39.8µM*	28.2µM*	·	·
Cc1ccc(Nc2ccnc(N3CCCC(C(=O)N4CCCC4)C3)n2)cc1 (stereo not drawn)	?	28.2µM*	·	·
COCCn1c(=O)c(C(=O)N2CCN(C(=O)c3cccc(OC)c3)CC2)nc2cccnc21	-2.3%	?	·	·
O=C(NC1CCCN(c2cc(-c3ccccc3)[nH]n2)C1)c1ccc2nc[nH]c2c1 (stereo not drawn)	-12.1%	-5.9%	1.7%	31.6µM*
CCn1ncc(N2CCCC(CC(=O)NC3CCN(C)CC3)C2)cc1=O (stereo not drawn)	-5.3%	-8.1%	·	·
O=C1NC(=NC2CCCCC2)C2(CCCN(CC3CCCCC3)C2)N1c1cc(F)cc(F)c1 (stereo not drawn)	?	28.2µM*	·	·
COC(=O)CNC(=O)c1nc2cccnc2n(CC(C)C)c1=O	-0.3%[172 µM]	-25.4%[138 µM]	·	·
COc1ccc(NC(=O)c2cc(-c3ccc[nH]3)n[nH]2)cc1F	5.1%	1.5%	5.1%	15.8µM*
CC(=O)Nc1ccc(-c2ccc(=O)n3c2[C@@H]2C[C@@H](CN(S(=O)(=O)c4ccc(Cl)cc4)C2)C3)cc1	14.1µM*	-7.3%	2.9%	i
CC1CCCCC1Nc1ncnc2c1CN(C1CCNCC1)C(=O)CN2C (stereo not drawn)	-18.0%	-19.5%	·	·
CC(=O)Nc1ccccc1-c1nccc2c(=O)cc(N(C)c3ccccc3)oc12	-25.4%[172 µM]	?	-5.8%[70.6 µM]	i
CSc1ccc(-c2cccc(CN3CCC(NC(=O)c4ccccc4C)CC3)c2)cc1	-35.4%	-22.6%	·	·
O=C(CN1C(=O)NC(c2ccc(Cl)cc2)C2=C1COC2=O)Nc1cccc(F)c1 (stereo not drawn)	44.7µM*	28.2µM*	-17.1%	i
COc1ccccc1C(=O)NC1CCCN(Cc2ccc(-c3cncnc3)cc2)C1 (stereo not drawn)	?	-25.8%	·	·
COc1ccc(-c2ccccc2C(=O)N2CCC(NC(=O)c3ccccc3Cl)CC2)nn1	3.0%	-19.5%	·	·
Cc1ccsc1C(=O)N1CCCC1c1noc(COc2ccc(F)cc2)n1 (stereo not drawn)	?	?	-7.7%	i
COC(=O)CNC(=O)[C@@H]1CCCN1c1nccc(Nc2ccccc2OC)n1	-22.9%	-30.0%	·	·
Cc1ccc(SC2CCN(C(=O)c3cn(CCc4ccccc4)nn3)CC2)cc1	89.1µM*	?	-1.9%	i
